# Test results reported in the supplement of paper PMC11732987, “Enantioselective OTUD7B fragment discovery through chemoproteomics screening and high-throughput optimisation” (Communications Chemistry, 2025).
# Values without a mark were called inactive.
# Experiments:
# Assay in all cases: log2 ratio of Biotin-Ahx-Ub-VS probe labelling (fragment/DMSO); higher = less target engagement (more negative = stronger competition), active = hit call of the paper (q ≤ 0.05, log2 ratio ≤ -1)
# Conditions in all cases: compound concentration: 200 uM; treatment time: 3 h
# ALG13 = target: T1, ALG13 (UniProt Q9NP73)
# T1 sequence (whole entry): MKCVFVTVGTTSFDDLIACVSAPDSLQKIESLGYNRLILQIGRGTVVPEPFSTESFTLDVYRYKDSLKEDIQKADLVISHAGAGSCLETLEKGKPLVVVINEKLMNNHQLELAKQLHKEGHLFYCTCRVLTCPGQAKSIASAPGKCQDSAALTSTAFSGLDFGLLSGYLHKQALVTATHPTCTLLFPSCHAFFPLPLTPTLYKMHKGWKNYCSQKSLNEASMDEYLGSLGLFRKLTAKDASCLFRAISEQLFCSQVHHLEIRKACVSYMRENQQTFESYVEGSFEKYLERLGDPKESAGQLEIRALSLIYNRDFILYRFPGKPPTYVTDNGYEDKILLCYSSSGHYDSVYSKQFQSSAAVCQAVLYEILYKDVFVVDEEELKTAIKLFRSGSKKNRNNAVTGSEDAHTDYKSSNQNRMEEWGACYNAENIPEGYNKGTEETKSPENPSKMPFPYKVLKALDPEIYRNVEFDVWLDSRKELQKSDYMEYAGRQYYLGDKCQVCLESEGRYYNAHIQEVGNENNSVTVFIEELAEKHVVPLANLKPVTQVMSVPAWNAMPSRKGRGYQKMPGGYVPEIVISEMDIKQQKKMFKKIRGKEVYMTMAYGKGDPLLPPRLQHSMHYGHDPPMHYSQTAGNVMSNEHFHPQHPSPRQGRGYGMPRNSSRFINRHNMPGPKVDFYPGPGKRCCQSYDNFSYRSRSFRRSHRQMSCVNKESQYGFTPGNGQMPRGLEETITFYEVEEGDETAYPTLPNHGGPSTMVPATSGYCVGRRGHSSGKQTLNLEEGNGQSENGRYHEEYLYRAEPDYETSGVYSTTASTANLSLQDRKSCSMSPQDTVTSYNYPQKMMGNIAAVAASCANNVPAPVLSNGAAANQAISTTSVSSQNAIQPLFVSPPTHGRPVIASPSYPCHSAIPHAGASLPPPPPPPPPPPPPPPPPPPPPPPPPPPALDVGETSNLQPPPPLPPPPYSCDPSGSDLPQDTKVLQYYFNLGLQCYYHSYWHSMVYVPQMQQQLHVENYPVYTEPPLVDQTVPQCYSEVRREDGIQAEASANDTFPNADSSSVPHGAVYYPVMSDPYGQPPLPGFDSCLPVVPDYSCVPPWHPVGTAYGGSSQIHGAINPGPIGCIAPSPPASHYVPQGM
# Method in brief: (§1)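 Using Biotin-Ahx-Ub-VS at 0.5 µM final for 1 h, DUBs were labelled in HEK293T lysate (495 µg per sample) that had first been treated in triplicate with fragment at 200 µM or vehicle for 3 h. NeutrAvidin enrichment, LysC and trypsin digestion and diaPASEF LC-MS/MS followed. Spectronaut label-free quantities were global-median-normalised. Values are average log2 fragment/vehicle ratios by unpaired t-test, using proteins with ≥2 unique peptides.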
# ATXN3 = ATXN3 (UniProt P54252)
# Sequence of ATXN3 (P54252 whole entry): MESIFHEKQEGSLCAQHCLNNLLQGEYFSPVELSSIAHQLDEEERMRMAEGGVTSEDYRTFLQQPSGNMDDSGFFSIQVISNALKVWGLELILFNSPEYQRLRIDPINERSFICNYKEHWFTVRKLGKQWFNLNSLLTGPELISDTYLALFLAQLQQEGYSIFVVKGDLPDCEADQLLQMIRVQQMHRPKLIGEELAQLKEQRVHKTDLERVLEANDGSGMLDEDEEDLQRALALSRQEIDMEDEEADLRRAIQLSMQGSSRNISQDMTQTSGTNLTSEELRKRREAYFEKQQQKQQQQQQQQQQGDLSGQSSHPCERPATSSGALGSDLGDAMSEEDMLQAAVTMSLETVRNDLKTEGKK
# Method in brief: as §1
# BAP1 = target: T2, BAP1 (UniProt Q92560)
# T2 sequence (whole entry): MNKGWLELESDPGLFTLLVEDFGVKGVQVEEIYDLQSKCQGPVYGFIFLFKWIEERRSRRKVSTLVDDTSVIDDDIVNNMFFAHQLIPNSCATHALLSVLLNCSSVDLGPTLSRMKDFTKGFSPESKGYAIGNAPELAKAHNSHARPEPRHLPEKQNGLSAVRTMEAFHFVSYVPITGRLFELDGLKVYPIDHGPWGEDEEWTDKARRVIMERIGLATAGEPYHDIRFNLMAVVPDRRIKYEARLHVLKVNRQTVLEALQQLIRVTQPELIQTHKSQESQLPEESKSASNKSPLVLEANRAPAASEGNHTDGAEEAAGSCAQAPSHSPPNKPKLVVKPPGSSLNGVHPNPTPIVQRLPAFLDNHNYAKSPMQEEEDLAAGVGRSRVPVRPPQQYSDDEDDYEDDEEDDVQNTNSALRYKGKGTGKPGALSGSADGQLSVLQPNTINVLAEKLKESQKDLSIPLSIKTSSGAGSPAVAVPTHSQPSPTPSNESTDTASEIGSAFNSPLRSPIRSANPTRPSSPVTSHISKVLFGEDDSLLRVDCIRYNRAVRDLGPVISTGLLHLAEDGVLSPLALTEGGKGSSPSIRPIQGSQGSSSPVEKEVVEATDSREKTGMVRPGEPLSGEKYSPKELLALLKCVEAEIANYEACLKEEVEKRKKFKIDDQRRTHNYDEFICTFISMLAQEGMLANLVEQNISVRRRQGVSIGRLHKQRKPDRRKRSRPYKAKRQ
# Method in brief: as §1
# EIF3F = EIF3F (UniProt O00303)
# Sequence of EIF3F (O00303 whole entry): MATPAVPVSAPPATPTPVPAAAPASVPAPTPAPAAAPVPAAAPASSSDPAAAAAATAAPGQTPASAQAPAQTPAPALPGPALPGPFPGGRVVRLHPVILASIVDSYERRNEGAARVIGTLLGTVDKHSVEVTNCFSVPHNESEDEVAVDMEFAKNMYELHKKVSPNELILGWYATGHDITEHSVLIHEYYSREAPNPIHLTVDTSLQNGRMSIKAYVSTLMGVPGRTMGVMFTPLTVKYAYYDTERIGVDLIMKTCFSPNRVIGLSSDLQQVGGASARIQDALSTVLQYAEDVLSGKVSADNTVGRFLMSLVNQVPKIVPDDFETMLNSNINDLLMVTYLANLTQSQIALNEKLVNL
# Method in brief: as §1
# EIF3H = EIF3H (UniProt O15372)
# Sequence of EIF3H (O15372 whole entry): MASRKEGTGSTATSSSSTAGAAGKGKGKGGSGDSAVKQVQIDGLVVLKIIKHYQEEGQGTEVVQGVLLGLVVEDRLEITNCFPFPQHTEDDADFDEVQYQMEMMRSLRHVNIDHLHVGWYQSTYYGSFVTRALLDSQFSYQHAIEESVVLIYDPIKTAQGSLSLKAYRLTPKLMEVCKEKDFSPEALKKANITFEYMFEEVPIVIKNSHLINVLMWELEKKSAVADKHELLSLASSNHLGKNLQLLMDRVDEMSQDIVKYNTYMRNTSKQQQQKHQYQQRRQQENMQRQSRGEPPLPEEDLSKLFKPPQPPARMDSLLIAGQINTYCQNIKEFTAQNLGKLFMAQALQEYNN
# Method in brief: as §1
# FAM105A = target: T3, FAM105A (UniProt Q9NUU6)
# T3 sequence (whole entry): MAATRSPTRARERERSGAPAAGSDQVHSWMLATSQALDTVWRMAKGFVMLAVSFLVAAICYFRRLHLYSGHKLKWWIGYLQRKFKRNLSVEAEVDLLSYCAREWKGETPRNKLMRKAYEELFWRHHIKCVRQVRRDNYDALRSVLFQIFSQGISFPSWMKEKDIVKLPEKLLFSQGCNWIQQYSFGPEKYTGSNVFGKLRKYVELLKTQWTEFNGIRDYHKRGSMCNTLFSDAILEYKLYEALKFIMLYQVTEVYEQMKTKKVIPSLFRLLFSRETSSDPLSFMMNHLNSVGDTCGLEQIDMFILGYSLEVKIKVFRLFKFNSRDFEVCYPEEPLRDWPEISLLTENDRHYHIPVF
# Method in brief: as §1
# OTUB1 = OTUB1 (UniProt Q96FW1)
# Sequence of OTUB1 (Q96FW1 whole entry): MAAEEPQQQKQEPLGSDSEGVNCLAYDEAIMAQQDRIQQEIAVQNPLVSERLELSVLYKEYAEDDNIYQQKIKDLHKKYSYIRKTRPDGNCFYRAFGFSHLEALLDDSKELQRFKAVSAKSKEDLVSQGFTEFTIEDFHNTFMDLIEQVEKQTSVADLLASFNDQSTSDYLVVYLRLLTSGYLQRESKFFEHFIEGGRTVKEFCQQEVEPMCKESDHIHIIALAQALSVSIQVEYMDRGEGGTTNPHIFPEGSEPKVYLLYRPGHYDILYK
# Method in brief: as §1
# OTUD4 = target: T4, OTUD4 (UniProt Q01804)
# T4 sequence (whole entry): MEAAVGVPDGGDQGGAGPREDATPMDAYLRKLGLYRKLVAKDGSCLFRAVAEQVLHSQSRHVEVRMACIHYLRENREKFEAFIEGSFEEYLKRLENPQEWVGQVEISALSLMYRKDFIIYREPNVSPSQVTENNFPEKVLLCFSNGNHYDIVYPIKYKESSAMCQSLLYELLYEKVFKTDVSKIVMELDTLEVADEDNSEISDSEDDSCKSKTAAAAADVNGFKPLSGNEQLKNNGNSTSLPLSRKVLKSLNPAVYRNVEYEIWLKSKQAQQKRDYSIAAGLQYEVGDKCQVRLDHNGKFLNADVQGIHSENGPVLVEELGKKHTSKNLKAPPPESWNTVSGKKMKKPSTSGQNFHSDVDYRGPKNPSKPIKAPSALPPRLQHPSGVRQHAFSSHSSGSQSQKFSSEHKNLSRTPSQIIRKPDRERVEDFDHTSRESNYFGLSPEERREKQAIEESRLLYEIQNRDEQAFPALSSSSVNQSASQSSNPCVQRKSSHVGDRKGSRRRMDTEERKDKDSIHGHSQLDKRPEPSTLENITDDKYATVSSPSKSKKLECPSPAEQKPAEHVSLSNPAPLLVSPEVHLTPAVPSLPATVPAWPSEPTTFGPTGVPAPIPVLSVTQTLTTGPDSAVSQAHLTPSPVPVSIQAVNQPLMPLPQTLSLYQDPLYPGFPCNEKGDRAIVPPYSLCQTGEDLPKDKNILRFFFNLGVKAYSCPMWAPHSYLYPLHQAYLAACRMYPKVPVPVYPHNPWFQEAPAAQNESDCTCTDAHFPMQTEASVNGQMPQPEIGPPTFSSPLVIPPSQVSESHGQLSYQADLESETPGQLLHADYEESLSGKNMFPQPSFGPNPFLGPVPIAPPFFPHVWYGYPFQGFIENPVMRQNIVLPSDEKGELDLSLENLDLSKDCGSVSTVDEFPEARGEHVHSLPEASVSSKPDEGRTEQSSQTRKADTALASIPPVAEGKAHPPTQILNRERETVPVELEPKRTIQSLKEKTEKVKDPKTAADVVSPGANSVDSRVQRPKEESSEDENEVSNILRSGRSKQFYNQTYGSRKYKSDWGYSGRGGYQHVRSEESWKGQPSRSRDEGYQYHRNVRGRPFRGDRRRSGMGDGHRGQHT
# Method in brief: as §1
# OTUD5 = target: T5, OTUD5 (UniProt Q96G74)
# T5 sequence (whole entry): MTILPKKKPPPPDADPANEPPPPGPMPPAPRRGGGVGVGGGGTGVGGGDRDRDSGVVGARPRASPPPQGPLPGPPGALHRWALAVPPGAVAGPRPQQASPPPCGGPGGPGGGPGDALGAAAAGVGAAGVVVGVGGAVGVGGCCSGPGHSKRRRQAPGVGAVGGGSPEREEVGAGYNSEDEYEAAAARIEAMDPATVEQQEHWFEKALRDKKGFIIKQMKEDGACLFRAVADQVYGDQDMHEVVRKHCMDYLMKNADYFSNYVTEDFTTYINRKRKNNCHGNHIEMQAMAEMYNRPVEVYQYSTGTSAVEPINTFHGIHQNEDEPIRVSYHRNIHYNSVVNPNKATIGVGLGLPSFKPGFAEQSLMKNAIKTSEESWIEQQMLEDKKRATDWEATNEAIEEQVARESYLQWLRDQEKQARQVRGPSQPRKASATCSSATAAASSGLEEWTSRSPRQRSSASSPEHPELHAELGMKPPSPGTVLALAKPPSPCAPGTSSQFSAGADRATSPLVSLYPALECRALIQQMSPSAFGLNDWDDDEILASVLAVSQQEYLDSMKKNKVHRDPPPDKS
# Method in brief: as §1
smiles,measurement,setting,value
O=C(CCl)Nc1cccc2ncccc12,log2 ratio of Biotin-Ahx-Ub-VS probe labelling,ALG13,-0.13
same,log2 ratio of Biotin-Ahx-Ub-VS probe labelling,ATXN3,0.14
same,log2 ratio of Biotin-Ahx-Ub-VS probe labelling,BAP1,-3.71 (active)
same,log2 ratio of Biotin-Ahx-Ub-VS probe labelling,EIF3F,0.254
same,log2 ratio of Biotin-Ahx-Ub-VS probe labelling,EIF3H,-0.273
same,log2 ratio of Biotin-Ahx-Ub-VS probe labelling,FAM105A,-0.205
same,log2 ratio of Biotin-Ahx-Ub-VS probe labelling,OTUB1,0.156
same,log2 ratio of Biotin-Ahx-Ub-VS probe labelling,OTUD4,-0.176
same,log2 ratio of Biotin-Ahx-Ub-VS probe labelling,OTUD5,-0.516
